Structures are written as SMILES. Results filed as inconclusive are left out. Entries that show only a call come without a potency. Calls of active or inactive are those of the source. Calls follow the shape of the dose curve; as a rule, active = well fitted cell-killing curve with a large enough effect in the repeat runs; inconclusive = weak or mixed curves, or effect the other way; inactive = no such curve, though single readings can be large or run the other way.

This experiment can be described thus: qHTS assay to identify small molecule antagonists of the vitamin D receptor (VDR) signaling pathway - cell viability counter screen (AID 743225). Also: nearly all actives have a fitted effect of over 50% in size. The following applies: VDR-bla HEK293T viability, CellTiter-Glo luminescence, 16 h; series mostly up to 61 µM; viability change, negative = cytotoxic: at the top concentration. An excerpt: U.S. Tox21 Program National Center for Advancing Translational Sciences [NCATS] NIH Chemical Genomics Center [NCGC] U.S. Environmental Protection Agency [EPA] National Institutes of Environmental Health Sciences [NIEHS] National Toxicology Program [NTP] U.S. Food and Drug Administration [FDA] Tox21 Assay Overview: The vitamin D receptor (VDR), a member of nuclear hormone receptor superfamily, plays a critical role in calcium homeostasis and bone metabolism. It is also involved in cell differentiation and growth, and thrombogenicity. To identify the compounds that inhibit VDR signaling, the VDR-UAS-bla HEK 293T cell line (Invitrogen, Carlsbad, CA, USA) containing a beta-lactamase reporter gene under the control of an upstream activator sequence (UAS) was used to screen the Tox21 10K compound library. The cytotoxicity of the Tox21 compound library against the VDR-bla cell line was tested in parallel by measuring the cell viability using CellTiter-Glo assay (Promega, Madison, WI) in the same wells.
Tox21 Assay Protocol Summary: VDR-bla cells were dispensed at 2,000 cells/5 uL of assay medium per well into black wall/clear-bottom 1536-well plates using a Multidrop Combi (Thermo Fisher Scientific, Waltham, MA) dispenser. After the assay plates were incubated at a 37C and 5% CO2 for 4 h, 23 nL of compounds dissolved in DMSO, positive controls or DMSO only was transferred to the assay plate by a Pintool station (Kalypsys, San Diego, CA), followed by addition of 1 uL of 1-alpha, 25-Dihydroxy Vitamin D3 (3 nM, final concentration in the wells) using a Bioraptr Flying Reagent Dispenser (FRD) workstation (Beckman Coulter, Indianapolis, IN). The plates were incubated at 37C and 5% CO2 for 16 h, and then 1 uL of LiveBLAzerTM B/G FRET substrate was added using a Bioraptr FRD. The plates were incubated at room temperature for 2 h and fluorescence intensity was measured by an Envision plate reader (PerkinElmer, Shelton, CT). For cell viability readout that measures cytotoxicity, 3 ul/well of CellTiter-Glo reagent was added into the assay plates using a Bioraptr FRD. After 30 min incubation at room temperature, the luminescence intensity in the plates was measured using a ViewLux plate reader (PerkinElmer).
In general terms: qHTS replaces the single test concentration by a dilution series.
Regarding `CCCCCCCC/C=C\CCCCCCCC(=O)O`, the Potency result is “inactive”.
Take `CC(C)[C@@H]1CC[C@@H](C)CC1=O`: the Potency result is “inactive”.
The same measure, in the same setting: under `CCO[Si](CCCNC(N)=O)(OCC)OCC` stands “inactive”.
For `Nc1ccc(N)c(Cl)c1`, the “viability change, negative = cytotoxic” value is 10% (inactive).
`CCCCCCCCCCCCCO`: the Potency entry was “inactive”.
Turning to `Cc1ccc(S(=O)(=O)NCl)cc1`, the Potency result was “inactive”.
The same measure, in the same setting: under `O=C(O)CCCCCCCCCCCC(=O)O` stands “inactive”.
Take `O=[Se](O)O`: the “viability change, negative = cytotoxic” value is 7.42% [at 28.5 µM] (inactive).
Same read-out and setting: under `CC(C)=CCO` stands 8.93% [at 78.8 µM] (inactive); under `CC/C=C\C/C=C\C/C=C\CCCCCCCC(=O)O`, -9.23% (inactive).
In the case of `COCCOCCOCCO`, the Potency entry was “inactive”.
On the same count and under the same terms, under `C1COCCN1` stands “inactive”; under `Cc1cccc(Nc2ccccc2C(=O)O)c1C`, “inactive”.
In the case of `C=CN1CCCC1=O`, the Potency result was “inactive”.
With `COc1ccc2nc(N)sc2c1`, the Potency result is “inactive”.
In the case of `C[C@]12C=CC(=O)C=C1CC[C@H]1[C@@H]3C[C@@H](O)[C@](O)(C(=O)CO)[C@@]3(C)C[C@H](O)[C@@]12F`, the “viability change, negative = cytotoxic” value is -1.11% (inactive).
In the case of `OC[C@@H](O)[C@@H](O[C@@H]1O[C@H](CO)[C@H](O)[C@H](O)[C@H]1O)[C@H](O)[C@@H](O)CO`, the Potency result was “inactive”.
Still for that read-out and setting: under `CCCCCC=O` stands “inactive”.
`CC(=O)OC(C)C`: the “viability change, negative = cytotoxic” value was 22.1% (inactive).
`c1ccc2c(c1)[nH]c1ccccc12`: the Potency entry was “inactive”.
Same read-out and setting: under `O=C1OC2(c3ccccc31)c1cc(I)c(O)c(I)c1Oc1c2cc(I)c(O)c1I` stands “inactive”; under `Cc1ccc(N)c([N+](=O)[O-])c1`, “inactive”.
The same measure, in the same setting: under `CC1(C)C(C=C(Cl)Cl)C1C(=O)OCc1cccc(Oc2ccccc2)c1` (stereo not given) stands “inactive”; under `CC(C)(Oc1ccc(Cl)cc1)C(=O)O`, “inactive”.
On to `Cc1ccc(C(C)(C)C)c(O)c1`, for which the “viability change, negative = cytotoxic” value is -1.72% (inactive).
In the case of `CC(=O)Nc1ccc2c(c1)Cc1cc(NC(C)=O)ccc1-2`, the Potency entry was “inactive”.
With `CN(C)C`, the “viability change, negative = cytotoxic” value was -4.53% [at 78.8 µM] (inactive).
As to `OC[C@H]1O[C@@H]2O[C@H]3[C@H](O)[C@@H](O)[C@@H](O[C@H]4[C@H](O)[C@@H](O)[C@@H](O[C@H]5[C@H](O)[C@@H](O)[C@@H](O[C@H]6[C@H](O)[C@@H](O)[C@@H](O[C@H]7[C@H](O)[C@@H](O)[C@@H](O[C@H]1[C@H](O)[C@H]2O)O[C@@H]7CO)O[C@@H]6CO)O[C@@H]5CO)O[C@@H]4CO)O[C@@H]3CO`, the Potency entry is “inactive”.
Regarding `C/C=C/C(=O)N(CC)c1ccccc1C`, the Potency entry was “inactive”.
Take `O=C(O)CCCC(=O)O`: the “viability change, negative = cytotoxic” value is -2.21% (inactive).
As for `COC(=O)c1ccc(C)cc1`, the Potency result was “inactive”.
`COc1cc([C@H]2Oc3cc([C@H]4Oc5cc(O)cc(O)c5C(=O)[C@@H]4O)ccc3O[C@@H]2CO)ccc1O`: the “viability change, negative = cytotoxic” value was -3.07% (inactive).
On to `COC(=O)CC(=O)OC`, for which the Potency entry was “inactive”.
On the same count and under the same terms, under `CN1CCOCC1` stands “inactive”; under `Cc1ccc2c(c1)C(=O)OC2=O`, “inactive”; under `C=CC(=O)OCCCC`, “inactive”.
Still for that read-out and setting: under `CCC/C=C/C=O` stands “inactive”; under `CCC(Cc1c(I)cc(I)c(N)c1I)C(=O)O` (stereo not given), “inactive”.
On to `O=C(CCCN1CCC(O)(c2ccc(Cl)cc2)CC1)c1ccc(F)cc1`, for which the “viability change, negative = cytotoxic” value was 8.81% (inactive).
On to `Nc1ccc2c(O)cc(S(=O)(=O)O)cc2c1`, for which the Potency result is “inactive”.
